Experimental data: PubChem BioAssay (NCATS)
Results filed as inconclusive are left out. The source made the active and inactive calls. The call rests on the fitted dose curve; in most records, active means well fitted curve in the direction sought with a large enough effect; inconclusive means small, poorly fitted or top-dose-only effect, or another doubt; inactive means no such curve, though single readings can be large; an effect the other way counts as inactive or inconclusive.

Experiments:
[1] = Quantitative High-Throughput drug screen in 47 multiple myeloma cell lines against the NCATS MIPE library collection: KMS12PE_JCRB cell viability assay (AID 1918972); further: nearly all actives have a fitted effect of over 30% in size
Summary of the method: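 Luminescent ATP measurement with CellTiter-Glo gives viability, scaled between DMSO-only wells (100%) and media-only wells (0%). Cells, 500 per well, faced library compounds for 48 hours at 37C.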

[2] = Quantitative High-Throughput drug screen in 47 multiple myeloma cell lines against the NCATS MIPE library collection: KMS26_JCRB cell viability assay (AID 1918975); further: nearly all actives have a fitted effect of over 45% in size
Summary of the method: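 Relative luminescence from CellTiter-Glo served as the viability signal, referenced to DMSO-treated (100%) and cell-free medium (0%) controls. Treatment lasted 48 hours at 37C with 500 cells per well.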

[3] = Quantitative High-Throughput drug screen in 47 multiple myeloma cell lines against the NCATS MIPE library collection: MMM1_PLB cell viability assay (AID 1918976); further: nearly all actives have a fitted effect of over 35% in size
Summary of the method: (§1)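 qHTS format: cells plated (500/well), pin-dosed with MIPE 4.0 compounds, kept 48 h at 37 °C. Readout was CellTiter-Glo luminescence, median RLU.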

[4] = Quantitative High-Throughput drug screen in 47 multiple myeloma cell lines against the NCATS MIPE library collection: NCIH929_DSMZ cell viability assay (AID 1918978); further: nearly all actives have a fitted effect of over 35% in size
Summary of the method: as §1

[5] = Quantitative High-Throughput drug screen in 47 multiple myeloma cell lines against the NCATS MIPE library collection: MM1S_ATCC cell viability assay (AID 1918980); further: nearly all actives have a fitted effect of over 45% in size
Summary of the method: as §1

[6] = Quantitative High-Throughput drug screen in 47 multiple myeloma cell lines against the NCATS MIPE library collection: MM1R_ATCC cell viability assay (AID 1918981); further: nearly all actives have a fitted effect of over 35% in size
Summary of the method: as §1

[7] = Quantitative High-Throughput drug screen in 47 multiple myeloma cell lines against the NCATS MIPE library collection: KMS28PE_JCRB cell viability assay (AID 1918983); further: nearly all actives have a fitted effect of over 35% in size
Summary of the method: as §1

[8] = Quantitative High-Throughput drug screen in 47 multiple myeloma cell lines against the NCATS MIPE library collection: KMS34_JCRB cell viability assay (AID 1918985); further: nearly all actives have a fitted effect of over 40% in size
Summary of the method: as §1

[9] = Quantitative High-Throughput drug screen in 47 multiple myeloma cell lines against the NCATS MIPE library collection: OCIMY7_PLB cell viability assay (AID 1918987); conditions: OCI-MY7 myeloma viability, CellTiter-Glo ATP, 48 h; viability (% of DMSO): at 45.8 µM (top of the series); further: nearly all actives have a fitted effect of over 65% in size
Summary of the method: as §1

[10] = Quantitative High-Throughput drug screen in 47 multiple myeloma cell lines against the NCATS MIPE library collection: OCIMY5_PLB cell viability assay (AID 1918988); further: nearly all actives have a fitted effect of over 65% in size
Summary of the method: as §1

[11] = Quantitative High-Throughput drug screen in 47 multiple myeloma cell lines against the NCATS MIPE library collection: OPM1_PLB cell viability assay (AID 1918989); further: nearly all actives have a fitted effect of over 40% in size
Summary of the method: as §1

[12] = Quantitative High-Throughput drug screen in 47 multiple myeloma cell lines against the NCATS MIPE library collection: U266_ATCC cell viability assay (AID 1919864); further: nearly all actives have a fitted effect of over 35% in size
Summary of the method: as §1

[13] = Quantitative High-Throughput drug screen in 47 multiple myeloma cell lines against the NCATS MIPE library collection: XG6_PLB cell viability assay (AID 1919865); further: nearly all actives have a fitted effect of over 40% in size
Summary of the method: as §1

[14] = Quantitative High-Throughput drug screen in 47 multiple myeloma cell lines against the NCATS MIPE library collection: OCIMY1_PLB cell viability assay (AID 1918979); further: nearly all actives have a fitted effect of over 35% in size
Summary of the method: as §1

[15] = Quantitative High-Throughput drug screen in 47 multiple myeloma cell lines against the NCATS MIPE library collection: LP1_DSMZ cell viability assay (AID 1918982); further: nearly all actives have a fitted effect of over 35% in size
Summary of the method: as §1

[16] = Quantitative High-Throughput drug screen in 47 multiple myeloma cell lines against the NCATS MIPE library collection: L363_DSMZ cell viability assay (AID 1918984); conditions: L363 myeloma viability, CellTiter-Glo ATP luminescence, 48 h; viability (% of control): at 45.8 µM (top of the series); further: nearly all actives have a fitted effect of over 40% in size
Summary of the method: as §1

[17] = Quantitative High-Throughput drug screen in 47 multiple myeloma cell lines against the NCATS MIPE library collection: SKMM1_PLB cell viability assay (AID 1919863); conditions: SKMM1 myeloma viability, CellTiter-Glo ATP, 48 h; viability: stronger effect = lower value; further: nearly all actives have a fitted effect of over 35% in size
Summary of the method: as §1

[18] = Quantitative High-Throughput drug screen in 47 multiple myeloma cell lines against the NCATS MIPE library collection: MOLP8_DSMZ cell viability assay (AID 1918977); further: nearly all actives have a fitted effect of over 45% in size
Summary of the method: as §1

[19] = Quantitative High-Throughput drug screen in 47 multiple myeloma cell lines against the NCATS MIPE library collection: KMS21BM_JCRB cell viability assay (AID 1918974); conditions: ATP luminescence, 48 h; viability: at 45.8 µM (top of the series)
Summary of the method: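 Approved and investigational drugs from MIPE 4.0 were added by pin tool to 500 cells per well. After 48 hours at 37C, ATP-based CellTiter-Glo luminescence indicated remaining viability.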
Potency means the concentration at half of the fitted maximal effect.

C[C@@H]1CC=CC=CC=CC=C[C@@H](O[C@@H]2O[C@H](C)[C@@H](O)[C@H](N)[C@H]2O)C[C@@H]2O[C@](O)(C[C@@H](O)C[C@@H]3O[C@@H]3C=CC(=O)O1)C[C@H](O)[C@@H]2C(=O)O
active: Potency [3] 23.5 µM | Potency [4] 16.6 µM | Potency [5] 20.9 µM | Potency [6] 14.8 µM | Potency [7] 14.8 µM | Potency [8] 18.7 µM | Potency [9] 2.96 µM | Potency [10] 11.8 µM | Potency [11] 16.6 µM
inactive: Potency [1] | Potency [2]

c1ccc(-c2oc3ncnc(NC[C@@H]4CCCO4)c3c2-c2ccccc2)cc1
active: Potency [1] 4.69 µM | Potency [2] 18.7 µM | Potency [3] 20.9 µM | Potency [5] 18.7 µM | Potency [6] 23.5 µM | Potency [7] 26.4 µM | Potency [10] 14.8 µM | Potency [12] 16.6 µM | Potency [13] 10.5 µM
inactive: Potency [4]

Fc1ccc(CNc2ncnc3ccc(F)cc23)cc1
inactive: Potency [2] | viability [17] 104%
active: Potency [1] 4.69 µM | Potency [3] 4.18 µM | Potency [4] 16.6 µM | Potency [14] 14.8 µM | Potency [5] 14.8 µM | Potency [15] 2.64 µM | Potency [7] 11.8 µM | Potency [16] 5.26 µM | Potency [10] 16.6 µM | Potency [11] 16.6 µM | Potency [12] 13.2 µM | Potency [13] 14.8 µM

O=C(O)CCC=CCC[C@@H]1[C@H](N2CCCCC2)[C@@H](O)C[C@@H]1OCc1ccc(-c2ccccc2)cc1
inactive: Potency [1] | Potency [2] | Potency [3] | Potency [18] | Potency [4] | Potency [5] | Potency [6] | Potency [15] | Potency [7] | Potency [16] | Potency [8] | Potency [10] | viability [17] 114% | Potency [12] | Potency [13]

Cc1cc(OCCCS(C)(=O)=O)cc(C)c1-c1cccc(COc2ccc3c(c2)OC[C@H]3CC(=O)O)c1
active: Potency [1] 5.26 µM | Potency [3] 14.8 µM | Potency [4] 20.9 µM | Potency [6] 6.62 µM | Potency [15] 16.6 µM | Potency [7] 20.9 µM | Potency [9] 18.7 µM | Potency [17] 14.8 µM | Potency [13] 23.5 µM
inactive: Potency [2] | Potency [14] | Potency [8] | Potency [12]

CCC(=O)OCC(=O)[C@@]1(OC(=O)CC)[C@@H](C)C[C@@H]2[C@H]3CCC4=CC(=O)C=C[C@]4(C)[C@@]3(F)[C@@H](O)C[C@@]21C
inactive: Potency [4] | Potency [14] | viability [17] 97.1% | Potency [12]
active: Potency [1] 10.5 µM | Potency [19] 2.64 µM | Potency [16] 1.05 µM | Potency [11] 14.8 µM | Potency [13] 11.8 µM

CC(C)C[C@@H](C(=O)N[C@H](C(=O)OC1CCCC1)c1ccccc1)[C@H](O)C(=O)NO
active: Potency [1] 2.09 µM | Potency [2] 18.7 µM | Potency [3] 23.5 µM | Potency [18] 23.5 µM | Potency [4] 18.7 µM | Potency [14] 16.6 µM | Potency [5] 20.9 µM | Potency [6] 18.7 µM | Potency [7] 23.5 µM | Potency [9] 14.8 µM | Potency [10] 20.9 µM | Potency [17] 20.9 µM | Potency [13] 14.8 µM

CCNC(=O)Nc1ccc(Oc2ncnc(N)c2C=NOC)cc1Cl
active: Potency [1] 2.96 µM | Potency [19] 2.35 µM | Potency [14] 23.5 µM | Potency [9] 2.64 µM | Potency [10] 14.8 µM | Potency [17] 11.8 µM | Potency [13] 4.18 µM
inactive: Potency [6] | Potency [11]

COc1cc([C@H]2Oc3cc([C@H]4Oc5cc(O)cc(O)c5C(=O)[C@H]4O)ccc3O[C@H]2CO)ccc1O
inactive: Potency [1] | Potency [16]
active: Potency [2] 16.6 µM | Potency [3] 7.43 µM | Potency [4] 23.5 µM | Potency [5] 9.35 µM | Potency [6] 23.5 µM | Potency [7] 20.9 µM | Potency [8] 20.9 µM | Potency [9] 8.33 µM | Potency [10] 10.5 µM | Potency [11] 14.8 µM | Potency [17] 23.5 µM | Potency [13] 14.8 µM

O[C@@H](COc1cccc2ncccc12)CN1CCN(C2c3ccccc3[C@@H]3[C@H](c4ccccc42)C3(F)F)CC1 (stereo partly drawn)
inactive: Potency [1]
active: Potency [2] 20.9 µM | Potency [3] 26.4 µM | Potency [4] 11.8 µM | Potency [5] 7.43 µM | Potency [6] 18.7 µM | Potency [7] 23.5 µM | Potency [9] 7.43 µM | Potency [10] 18.7 µM | Potency [11] 23.5 µM | Potency [17] 23.5 µM | Potency [12] 8.33 µM | Potency [13] 7.43 µM

COc1ccc(Cn2ccc3ccc(C(=O)NO)cc32)cc1
inactive: Potency [6] | Potency [7]
active: Potency [1] 16.6 µM | Potency [19] 5.9 µM | Potency [4] 18.7 µM | Potency [5] 16.6 µM | Potency [15] 16.6 µM | Potency [9] 9.35 µM | Potency [13] 14.8 µM

CCCCC(C)(C)[C@H](O)C=C[C@H]1[C@H](O)CC(=O)[C@H]1CC=CCCCC(=O)O
active: Potency [2] 16.6 µM | Potency [3] 16.6 µM | Potency [4] 18.7 µM | Potency [5] 14.8 µM | Potency [8] 5.9 µM | Potency [11] 18.7 µM | Potency [12] 13.2 µM | Potency [13] 23.5 µM
inactive: Potency [1]

Cc1ccc(C2=Nc3ccc(Cl)cc3OC2)cc1
inactive: Potency [2] | Potency [4] | Potency [7]
active: Potency [1] 4.18 µM | Potency [3] 18.7 µM | Potency [8] 6.62 µM | Potency [9] 1.32 µM | Potency [11] 10.5 µM | Potency [13] 7.43 µM
